Experimental data reported in paper PMC7862700, “An all-to-all approach to the identification of sequence-specific readers for epigenetic DNA modifications on cytosine”.

Legend:
Assay in all cases: DAPPL (digital affinity profiling via proximity ligation, sequencing); 10 mM Tris-HCl pH 7.5, 50 mM NaCl, 1 mM DTT, 4% glycerol, room temperature, 30 min; GST-TFs on glutathione beads, 16-mer random dsDNA library, 0.1% formaldehyde crosslink after washing; high values mean tight binding
[1] = biological target: T1, FEV (Homo sapiens, UniProt Q99581 1-238); conditions: protein: recombinant; tags: N-terminal GST; dsDNA, one strand shown
T1 sequence: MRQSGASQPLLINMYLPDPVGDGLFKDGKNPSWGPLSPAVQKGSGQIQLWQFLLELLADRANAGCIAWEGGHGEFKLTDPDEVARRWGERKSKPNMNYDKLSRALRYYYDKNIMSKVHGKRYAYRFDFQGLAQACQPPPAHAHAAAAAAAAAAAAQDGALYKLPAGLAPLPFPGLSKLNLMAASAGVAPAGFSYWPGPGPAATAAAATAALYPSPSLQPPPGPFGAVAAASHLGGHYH
Method in brief: (§1)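 Beads coated with glutathione captured GST-fused human transcription factors that had been expressed in yeast, and the factors were then given DNA barcodes and pooled with a tag-only sample. The pools were incubated with 200 nmole of a random double-stranded 16-mer DNA library in Tris/NaCl/DTT/glycerol buffer for 30 min at room temperature, washed, crosslinked with 0.1% formaldehyde and proximity-ligated with BsaI/T4 ligase at 37 °C for 1 h. PCR amplification and Illumina NextSeq500 sequencing came last. Binding signal is each hexamer's read frequency for a factor divided by its frequency for the tag-only sample.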

[2] = biological target: ETV5 (Homo sapiens, UniProt P41161 1-510); conditions: protein: recombinant; tags: N-terminal GST; dsDNA, one strand shown
Method in brief: as §1

[3] = biological target: HSF1 (Homo sapiens, UniProt Q00613 1-529); conditions: protein: recombinant; tags: N-terminal GST; chain copies: 3; dsDNA, one strand shown
Method in brief: as §1

[4] = biological target: T2, SPIC (Homo sapiens, UniProt Q8N5J4 1-248); conditions: protein: recombinant; tags: N-terminal GST; dsDNA, one strand shown
T2 sequence: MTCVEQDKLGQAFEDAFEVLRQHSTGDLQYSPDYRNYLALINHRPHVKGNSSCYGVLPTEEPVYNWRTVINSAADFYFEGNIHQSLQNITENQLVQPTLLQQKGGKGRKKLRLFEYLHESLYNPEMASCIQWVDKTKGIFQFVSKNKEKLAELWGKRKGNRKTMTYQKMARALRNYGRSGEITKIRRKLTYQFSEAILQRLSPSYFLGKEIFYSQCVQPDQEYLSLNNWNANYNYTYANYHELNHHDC
Method in brief: as §1

[5] = biological target: ELF4 (Homo sapiens, UniProt Q99607 1-663); conditions: protein: recombinant; tags: N-terminal GST; dsDNA, one strand shown
Method in brief: as §1

[6] = biological target: T3, ELK4 (Homo sapiens, UniProt P28324-2 1-405); conditions: protein: recombinant; tags: N-terminal GST; dsDNA, one strand shown
T3 sequence: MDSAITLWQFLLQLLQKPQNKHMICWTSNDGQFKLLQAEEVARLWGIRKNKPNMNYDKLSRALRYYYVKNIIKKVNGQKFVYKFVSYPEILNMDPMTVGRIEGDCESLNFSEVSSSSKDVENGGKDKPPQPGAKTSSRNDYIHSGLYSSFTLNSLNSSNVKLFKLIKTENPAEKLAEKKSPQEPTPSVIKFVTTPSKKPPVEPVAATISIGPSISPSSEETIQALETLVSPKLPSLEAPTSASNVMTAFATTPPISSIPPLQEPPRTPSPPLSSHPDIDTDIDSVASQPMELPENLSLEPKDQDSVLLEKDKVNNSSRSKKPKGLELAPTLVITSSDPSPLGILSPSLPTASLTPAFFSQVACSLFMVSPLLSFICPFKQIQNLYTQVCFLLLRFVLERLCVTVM
Method in brief: as §1

[7] = biological target: T4, ETV2 (Homo sapiens, UniProt O00321 1-342); conditions: protein: recombinant; tags: N-terminal GST; dsDNA, one strand shown
T4 sequence: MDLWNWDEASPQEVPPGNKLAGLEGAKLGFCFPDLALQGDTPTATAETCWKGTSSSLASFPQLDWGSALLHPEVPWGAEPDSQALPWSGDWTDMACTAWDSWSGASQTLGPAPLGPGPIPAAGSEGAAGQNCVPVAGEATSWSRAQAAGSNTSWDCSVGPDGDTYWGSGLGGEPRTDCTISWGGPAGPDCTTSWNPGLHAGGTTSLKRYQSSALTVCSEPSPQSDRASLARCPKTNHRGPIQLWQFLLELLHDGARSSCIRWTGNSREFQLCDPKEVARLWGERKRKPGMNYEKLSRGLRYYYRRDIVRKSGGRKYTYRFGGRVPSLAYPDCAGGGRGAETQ
Method in brief: as §1

[8] = biological target: T5, ELF3 (Homo sapiens, UniProt P78545 1-371); conditions: protein: recombinant; tags: N-terminal GST; dsDNA, one strand shown
T5 sequence: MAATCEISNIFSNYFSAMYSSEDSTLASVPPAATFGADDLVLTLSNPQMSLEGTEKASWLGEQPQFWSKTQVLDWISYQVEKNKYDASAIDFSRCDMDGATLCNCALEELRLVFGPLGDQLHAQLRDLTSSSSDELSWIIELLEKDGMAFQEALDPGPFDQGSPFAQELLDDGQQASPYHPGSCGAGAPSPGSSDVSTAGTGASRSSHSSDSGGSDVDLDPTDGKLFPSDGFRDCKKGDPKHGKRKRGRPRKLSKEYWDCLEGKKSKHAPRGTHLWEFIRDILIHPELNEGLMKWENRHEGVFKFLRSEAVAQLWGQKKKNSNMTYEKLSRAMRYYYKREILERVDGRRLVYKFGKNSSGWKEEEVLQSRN
Method in brief: as §1

[9] = biological target: CRX (Homo sapiens, UniProt O43186 1-299); conditions: protein: recombinant; tags: N-terminal GST; dsDNA, one strand shown
Method in brief: as §1

[10] = biological target: ETV1 (Homo sapiens, UniProt P50549 1-477); conditions: protein: recombinant; tags: N-terminal GST; dsDNA, one strand shown
Method in brief: as §1

[11] = biological target: T6, ERF (Homo sapiens, UniProt P50548 1-548); conditions: protein: recombinant; tags: N-terminal GST; dsDNA, one strand shown
T6 sequence: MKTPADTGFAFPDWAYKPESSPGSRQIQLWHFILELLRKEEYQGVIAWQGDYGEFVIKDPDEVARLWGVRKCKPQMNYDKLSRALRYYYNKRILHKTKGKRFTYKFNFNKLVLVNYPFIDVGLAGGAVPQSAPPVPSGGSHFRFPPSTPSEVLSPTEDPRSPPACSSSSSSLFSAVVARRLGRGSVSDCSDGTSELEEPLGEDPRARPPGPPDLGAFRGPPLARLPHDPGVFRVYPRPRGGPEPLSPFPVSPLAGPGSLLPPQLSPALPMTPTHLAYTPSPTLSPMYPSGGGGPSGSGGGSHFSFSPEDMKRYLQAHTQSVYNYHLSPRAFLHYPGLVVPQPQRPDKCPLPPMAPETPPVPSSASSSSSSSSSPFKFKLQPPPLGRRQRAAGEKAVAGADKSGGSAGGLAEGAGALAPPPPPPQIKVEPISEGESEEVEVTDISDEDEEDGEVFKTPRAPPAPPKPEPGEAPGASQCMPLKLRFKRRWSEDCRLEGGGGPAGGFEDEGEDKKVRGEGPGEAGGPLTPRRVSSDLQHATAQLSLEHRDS
Method in brief: as §1

[12] = biological target: T7, ETV3L (Homo sapiens, UniProt Q6ZN32 1-361); conditions: protein: recombinant; tags: N-terminal GST; dsDNA, one strand shown
T7 sequence: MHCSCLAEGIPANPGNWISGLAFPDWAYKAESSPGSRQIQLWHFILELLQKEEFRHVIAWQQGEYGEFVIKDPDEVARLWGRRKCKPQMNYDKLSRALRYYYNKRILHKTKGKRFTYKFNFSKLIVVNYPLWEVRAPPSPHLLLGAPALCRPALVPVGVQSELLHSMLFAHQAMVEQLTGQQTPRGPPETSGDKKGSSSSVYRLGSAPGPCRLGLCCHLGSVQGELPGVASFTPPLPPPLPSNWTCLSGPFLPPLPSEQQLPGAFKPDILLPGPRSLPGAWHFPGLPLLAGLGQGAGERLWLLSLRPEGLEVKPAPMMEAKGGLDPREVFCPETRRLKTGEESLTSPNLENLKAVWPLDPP
Method in brief: as §1

[13] = biological target: T8, ETS2 (Homo sapiens, UniProt P15036 1-469); conditions: protein: recombinant; tags: N-terminal GST; dsDNA, one strand shown
T8 sequence: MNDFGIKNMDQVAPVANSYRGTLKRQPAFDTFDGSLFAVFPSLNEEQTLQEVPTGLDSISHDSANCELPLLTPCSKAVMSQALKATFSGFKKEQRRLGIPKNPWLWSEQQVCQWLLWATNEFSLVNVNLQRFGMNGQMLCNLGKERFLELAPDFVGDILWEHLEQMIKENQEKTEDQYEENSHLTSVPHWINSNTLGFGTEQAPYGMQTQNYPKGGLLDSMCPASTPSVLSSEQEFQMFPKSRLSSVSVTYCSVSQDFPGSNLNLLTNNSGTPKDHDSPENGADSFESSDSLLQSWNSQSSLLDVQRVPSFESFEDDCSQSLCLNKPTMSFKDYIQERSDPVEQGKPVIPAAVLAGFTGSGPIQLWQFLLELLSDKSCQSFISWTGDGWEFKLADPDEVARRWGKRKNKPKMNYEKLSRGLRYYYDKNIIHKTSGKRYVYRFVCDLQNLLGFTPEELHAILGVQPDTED
Method in brief: as §1

[14] = biological target: T9, SPDEF (Homo sapiens, UniProt O95238 1-335); conditions: protein: recombinant; tags: N-terminal GST; dsDNA, one strand shown
T9 sequence: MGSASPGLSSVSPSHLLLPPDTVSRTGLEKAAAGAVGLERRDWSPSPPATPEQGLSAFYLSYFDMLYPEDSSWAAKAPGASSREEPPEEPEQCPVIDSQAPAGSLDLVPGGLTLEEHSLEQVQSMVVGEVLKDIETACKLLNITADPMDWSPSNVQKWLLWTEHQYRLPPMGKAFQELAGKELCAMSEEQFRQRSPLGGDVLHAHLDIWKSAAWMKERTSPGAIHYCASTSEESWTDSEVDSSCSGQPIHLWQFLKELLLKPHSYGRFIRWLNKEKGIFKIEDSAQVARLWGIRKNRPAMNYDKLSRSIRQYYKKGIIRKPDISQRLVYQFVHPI
Method in brief: as §1

[15] = biological target: T10, ETV7 (Homo sapiens, UniProt Q9Y603 1-341); conditions: protein: recombinant; tags: N-terminal GST; dsDNA, one strand shown
T10 sequence: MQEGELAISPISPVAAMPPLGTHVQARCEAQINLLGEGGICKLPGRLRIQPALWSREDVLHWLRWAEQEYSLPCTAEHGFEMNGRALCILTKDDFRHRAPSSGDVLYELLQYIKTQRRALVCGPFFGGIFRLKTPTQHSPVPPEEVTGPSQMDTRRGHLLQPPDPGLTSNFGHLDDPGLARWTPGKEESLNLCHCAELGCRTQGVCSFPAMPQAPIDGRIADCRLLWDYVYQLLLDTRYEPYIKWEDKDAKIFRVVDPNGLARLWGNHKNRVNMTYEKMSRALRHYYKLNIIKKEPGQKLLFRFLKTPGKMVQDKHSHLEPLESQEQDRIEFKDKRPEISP
Method in brief: as §1

[16] = biological target: T11, ELF5 (Homo sapiens, UniProt Q9UKW6-2 1-255); conditions: protein: recombinant; tags: N-terminal GST; dsDNA, one strand shown
T11 sequence: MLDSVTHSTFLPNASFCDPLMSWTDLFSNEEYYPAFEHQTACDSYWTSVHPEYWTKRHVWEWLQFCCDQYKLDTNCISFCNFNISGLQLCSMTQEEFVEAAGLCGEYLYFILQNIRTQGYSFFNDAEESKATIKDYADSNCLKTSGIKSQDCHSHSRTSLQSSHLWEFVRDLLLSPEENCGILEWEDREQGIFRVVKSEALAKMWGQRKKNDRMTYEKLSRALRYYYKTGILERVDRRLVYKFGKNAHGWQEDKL
Method in brief: as §1

[17] = biological target: T12, ETV3 (Homo sapiens, UniProt P41162-2 1-143); conditions: protein: recombinant; tags: N-terminal GST; dsDNA, one strand shown
T12 sequence: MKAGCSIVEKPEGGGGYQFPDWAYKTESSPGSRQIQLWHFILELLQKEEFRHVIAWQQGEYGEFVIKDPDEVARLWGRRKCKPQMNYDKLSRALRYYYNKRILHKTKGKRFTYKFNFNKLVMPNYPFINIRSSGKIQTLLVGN
Method in brief: as §1

[18] = biological target: ETV6 (Homo sapiens, UniProt P41212 1-452); conditions: protein: recombinant; tags: N-terminal GST; dsDNA, one strand shown
Method in brief: as §1

CRX, sequence (O43186 whole entry): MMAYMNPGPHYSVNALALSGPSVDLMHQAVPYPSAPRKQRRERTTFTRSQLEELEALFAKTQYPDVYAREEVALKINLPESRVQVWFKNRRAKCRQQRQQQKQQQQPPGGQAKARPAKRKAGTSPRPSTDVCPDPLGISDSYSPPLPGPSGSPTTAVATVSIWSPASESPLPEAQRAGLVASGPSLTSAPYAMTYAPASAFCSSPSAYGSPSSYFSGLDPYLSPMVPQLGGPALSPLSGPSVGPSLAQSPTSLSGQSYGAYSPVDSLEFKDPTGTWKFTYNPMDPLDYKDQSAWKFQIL
HSF1, sequence (Q00613 whole entry): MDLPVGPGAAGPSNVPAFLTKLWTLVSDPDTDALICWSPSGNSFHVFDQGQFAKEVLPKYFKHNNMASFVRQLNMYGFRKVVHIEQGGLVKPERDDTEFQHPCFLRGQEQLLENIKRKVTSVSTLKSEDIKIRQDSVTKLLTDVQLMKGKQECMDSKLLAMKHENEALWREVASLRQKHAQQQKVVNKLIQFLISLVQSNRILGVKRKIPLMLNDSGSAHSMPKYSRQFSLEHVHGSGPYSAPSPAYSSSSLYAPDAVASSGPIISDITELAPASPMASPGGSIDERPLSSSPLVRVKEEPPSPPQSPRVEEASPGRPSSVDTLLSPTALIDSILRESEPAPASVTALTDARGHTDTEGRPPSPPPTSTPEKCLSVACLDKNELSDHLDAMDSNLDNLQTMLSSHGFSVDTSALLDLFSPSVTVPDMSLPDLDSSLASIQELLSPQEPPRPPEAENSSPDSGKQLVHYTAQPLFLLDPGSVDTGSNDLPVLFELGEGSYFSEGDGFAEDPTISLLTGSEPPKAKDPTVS
ETV5, sequence (P41161 whole entry): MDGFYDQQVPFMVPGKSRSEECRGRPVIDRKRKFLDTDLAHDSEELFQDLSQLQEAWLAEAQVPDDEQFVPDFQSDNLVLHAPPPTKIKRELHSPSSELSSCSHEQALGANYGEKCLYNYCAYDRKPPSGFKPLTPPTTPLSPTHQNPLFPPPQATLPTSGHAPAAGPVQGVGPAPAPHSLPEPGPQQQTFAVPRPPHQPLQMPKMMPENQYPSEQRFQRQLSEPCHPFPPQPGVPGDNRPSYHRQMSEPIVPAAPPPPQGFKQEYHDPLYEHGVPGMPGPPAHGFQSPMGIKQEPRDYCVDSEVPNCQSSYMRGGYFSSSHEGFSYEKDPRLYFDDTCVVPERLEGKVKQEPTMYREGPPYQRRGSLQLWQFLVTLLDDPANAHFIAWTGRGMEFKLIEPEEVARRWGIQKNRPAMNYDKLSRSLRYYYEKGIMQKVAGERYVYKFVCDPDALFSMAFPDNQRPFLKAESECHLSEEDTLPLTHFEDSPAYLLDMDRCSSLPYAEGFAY
ELF4, sequence (Q99607 whole entry): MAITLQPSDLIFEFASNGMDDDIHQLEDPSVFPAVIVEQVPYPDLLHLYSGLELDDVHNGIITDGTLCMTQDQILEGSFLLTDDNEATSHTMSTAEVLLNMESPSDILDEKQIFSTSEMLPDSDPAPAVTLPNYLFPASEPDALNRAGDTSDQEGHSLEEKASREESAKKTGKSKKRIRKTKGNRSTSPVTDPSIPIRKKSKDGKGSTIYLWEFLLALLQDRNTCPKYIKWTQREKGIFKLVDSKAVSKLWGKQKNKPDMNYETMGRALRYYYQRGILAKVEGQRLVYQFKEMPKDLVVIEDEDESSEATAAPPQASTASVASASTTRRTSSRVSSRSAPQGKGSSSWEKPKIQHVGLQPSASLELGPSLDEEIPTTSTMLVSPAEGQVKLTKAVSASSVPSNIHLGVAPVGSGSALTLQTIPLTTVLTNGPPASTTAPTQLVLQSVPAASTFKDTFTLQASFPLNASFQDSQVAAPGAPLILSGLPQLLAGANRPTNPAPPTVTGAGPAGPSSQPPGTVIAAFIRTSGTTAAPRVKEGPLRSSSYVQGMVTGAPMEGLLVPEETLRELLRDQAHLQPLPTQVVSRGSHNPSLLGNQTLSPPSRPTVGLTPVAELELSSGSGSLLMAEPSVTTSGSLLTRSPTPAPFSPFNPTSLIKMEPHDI
ETV1, sequence (P50549 whole entry): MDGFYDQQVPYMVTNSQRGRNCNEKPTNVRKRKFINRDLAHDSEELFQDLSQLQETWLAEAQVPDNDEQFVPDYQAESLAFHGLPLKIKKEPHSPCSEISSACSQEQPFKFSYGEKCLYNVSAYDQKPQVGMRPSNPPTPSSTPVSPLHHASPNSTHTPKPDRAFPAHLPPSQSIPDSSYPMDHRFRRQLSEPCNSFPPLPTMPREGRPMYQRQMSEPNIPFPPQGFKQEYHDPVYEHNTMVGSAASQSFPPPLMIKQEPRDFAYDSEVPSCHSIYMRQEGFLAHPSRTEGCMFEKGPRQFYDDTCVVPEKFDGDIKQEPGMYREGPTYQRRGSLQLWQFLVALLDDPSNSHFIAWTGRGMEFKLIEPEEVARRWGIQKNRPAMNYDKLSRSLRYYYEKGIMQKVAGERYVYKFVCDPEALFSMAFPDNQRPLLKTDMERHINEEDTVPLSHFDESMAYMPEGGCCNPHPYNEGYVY
ETV6, sequence (P41212 whole entry): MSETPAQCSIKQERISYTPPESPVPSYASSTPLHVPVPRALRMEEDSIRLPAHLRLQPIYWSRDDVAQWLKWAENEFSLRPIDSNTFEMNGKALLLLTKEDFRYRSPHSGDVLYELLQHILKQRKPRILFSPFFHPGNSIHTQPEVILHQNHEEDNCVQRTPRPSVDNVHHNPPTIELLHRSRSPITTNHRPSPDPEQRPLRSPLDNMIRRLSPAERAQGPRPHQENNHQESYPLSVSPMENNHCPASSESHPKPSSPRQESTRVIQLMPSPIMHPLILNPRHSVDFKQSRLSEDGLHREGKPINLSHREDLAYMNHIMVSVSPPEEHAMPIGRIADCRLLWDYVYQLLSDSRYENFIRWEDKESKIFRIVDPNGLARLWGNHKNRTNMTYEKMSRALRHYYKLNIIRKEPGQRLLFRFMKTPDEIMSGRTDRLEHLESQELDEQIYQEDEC

CTCGTC
binding signal [1]: 1.31 fold enrichment (6-mer frequency, TF over GST control) | binding signal [2]: 1.31 fold enrichment (6-mer frequency, TF over GST control) | binding signal [3]: 1.22 fold enrichment (6-mer frequency, TF over GST control) | binding signal [4]: 1.37 fold enrichment (6-mer frequency, TF over GST control) | binding signal [5]: 1.42 fold enrichment (6-mer frequency, TF over GST control) | binding signal [6]: 1.57 fold enrichment (6-mer frequency, TF over GST control) | binding signal [7]: 1.25 fold enrichment (6-mer frequency, TF over GST control) | binding signal [8]: 1.47 fold enrichment (6-mer frequency, TF over GST control) | binding signal [9]: 1.02 fold enrichment (6-mer frequency, TF over GST control) | binding signal [10]: 1.45 fold enrichment (6-mer frequency, TF over GST control) | binding signal [11]: 1.4 fold enrichment (6-mer frequency, TF over GST control) | binding signal [12]: 1.24 fold enrichment (6-mer frequency, TF over GST control) | binding signal [13]: 1.46 fold enrichment (6-mer frequency, TF over GST control) | binding signal [14]: 1.35 fold enrichment (6-mer frequency, TF over GST control) | binding signal [15]: 1.46 fold enrichment (6-mer frequency, TF over GST control) | binding signal [16]: 1.32 fold enrichment (6-mer frequency, TF over GST control) | binding signal [17]: 1.34 fold enrichment (6-mer frequency, TF over GST control) | binding signal [18]: 1.46 fold enrichment (6-mer frequency, TF over GST control)
